Assay outcomes: PubChem, several laboratories
tim23-1 inh: inhibits growth of tim23-1 mutant yeast. S. cerevisiae tim23-1 growth, BacTiter-Glo luminescence, 24 h. inhibition, % at 20 µM. actives 1.3% (n = 330,000). AID 463212;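 active = growth inhibition of the mutant yeast at or above 50%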;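 note: temperature-sensitive mutant grown at 25 °C; plate controls were DMSO-treated mutant yeast for no effect and medium wells lacking yeast for full effect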
tim10-1 inh: tim10-1 yeast growth inhibition | S. cerevisiae tim10-1 ts strain growth, BacTiter-Glo, 24 h | AID 463190 | actives 2.2% (n = 330,000) | inhibition, % at 20 µM;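 active = inhibition of at least 40%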;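 note: mutant grown at 25 °C; 0% = DMSO wells with yeast and 100% = wells holding no yeast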
NLRP3 yeast inh: blocks the NALP3 inflammasome reconstituted in yeast; Yeast reconstituted NLRP3/ASC/caspase-1, beta-gal luminescence, 24 h; inhibition, % at 10 µM; actives 0.39% (n = 330,000);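 active = inhibition of 50% or more; inactive = inhibition below 50%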;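 note: plate controls were induced DMSO wells for no effect and uninduced yeast grown without galactose for full effect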
Yeast superoxide: yeast age-related superoxide inhibition as caloric restriction mimetic | S. cerevisiae aged cells, superoxide DHE fluorescence; stronger effect = lower value | superoxide response (% of plate mean), % at 10 µM | actives 0.18% (n = 330,000) | AID 2690;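 active = superoxide response under a set limit, about three screen SD below normal, cut at about 65% in these data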;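 note: yeast aged for seven days with compound at 30 °C before DHE staining; 100% = average MFI of all compound-treated wells on the plate with controls excluded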
TIM10 inh: inhibits growth of TIM10 yeast strain | AID 463195 | S. cerevisiae TIM10 strain growth, BacTiter-Glo luminescence, 24 h | actives 1.4% (n = 330,000) | inhibition, % at 10 µM;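 active = inhibition of 40% or more at the single tested concentration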;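 note: wild-type TIM10 isogenic control strain grown at permissive 25 °C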
tim10-1 confirm: tim10-1 yeast growth inhibition, confirmed. shares compounds with tim10-1 inh. S. cerevisiae tim10-1 ts strain growth, BacTiter-Glo, 24 h. inhibition, % at 20 µM. actives 56% (n = 7,400). AID 463213;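 active = inhibition of yeast growth at or above a set limit in either of two repeat tests at 20 µM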;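 note: tim10-1 mutant grown at permissive 25 °C to find synthetic lethal compounds; 0% = DMSO yeast wells and 100% = medium wells without yeast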
TIM10 conf: TIM10 yeast growth inhibition, confirmed | shares compounds with TIM10 inh | S. cerevisiae tim10 strain growth, BacTiter-Glo luminescence, 24 h | inhibition, % at 10 µM | actives 63% (n = 4,600);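 active = inhibition of yeast growth at or above a set limit in either of two replicates at 10 µM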;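 note: this counterscreen used the strain with wild-type TIM10; 0% = yeast with DMSO and 100% = medium wells lacking yeast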
tim23-1 confirm: tim23-1 yeast growth inhibition, confirmed | shares compounds with tim23-1 inh | S. cerevisiae tim23-1 growth, BacTiter-Glo luminescence, 24 h | inhibition, % at 20 µM | actives 83% (n = 4,400) | AID 463218;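 active = inhibition above about 39% in either of two replicate wells at 20 µM, limit read from the data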;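 note: temperature-sensitive tim23-1 mutant grown at 25 °C; 0% = DMSO wells with yeast and 100% = medium wells without yeast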
An asterisk follows results filed as active; / = not tested or not shown. Most compounds without a hit are left out; they make up all but 3.8% or so of the library.

SMILES | tim23-1 inh | tim10-1 inh | NLRP3 yeast inh | Yeast superoxide | TIM10 inh | tim10-1 confirm | TIM10 conf | tim23-1 confirm
O=C(CCl)N1CCCC1c1ccc2c(c1)OCCO2 (configuration not stated) | 21 | 6 | 6 | 120 | 5 | / | / | /
CC(C)(C)c1ccc(CN2N=Nc3ccccc3S2(=O)=O)cc1 | 63* | 72* | 11 | 96 | 60* | 64* | -1 | 28
CC(=O)Nc1ccc(C(=O)COC(=O)CCc2ccccc2)c(F)c1 | 31 | -8 | 16 | 102 | 18 | / | / | /
CC(=O)N1CCN2C(=O)C1CCCC(=O)c1cc(C)ccc12 (configuration not stated) | -20 | -12 | 10 | 118 | -4 | / | / | /
O=C(Nc1ccc(OCC(F)(F)C(F)F)c(C(F)(F)F)c1)c1ccccc1O | 54* | 81* | 25 | 106 | 62* | 76* | -6 | 69*
O=C1CC(C(=O)NC2CCCCC2)C2(CCCCC2)O1 (configuration not stated) | 13 | 15 | 14 | 82 | 13 | / | / | /
O=C(O)C1C2CCC(C2)C1C(=O)N1CCCC1 (configuration not stated) | 10 | -13 | 24 | 100 | -5 | / | / | /
CNC(=O)/C(C#N)=C/c1cccc(Oc2ccccc2)c1 | 91* | 87* | 25 | 98 | 78* | 90* | 78* | 80*
COc1ccccc1[C@@H]1C(c2cccc(Cl)c2)=NN(c2ccccc2)[C@H]1C(=O)N1CCOC1=O | 29 | 27 | 10 | 106 | 12 | / | / | /
CCCCNC(=S)Nc1ccc(F)cc1 | -21 | -7 | 2 | 97 | 10 | / | / | /
O=C(COc1ccc(Cl)cc1Cl)Nc1ccccn1 | 58* | 47* | 16 | 87 | 26 | 49* | / | 47*
CCCc1cc(=O)oc2cc(OCC(=O)NCCCN3CCOCC3)c(Cl)cc12 | 5 | 15 | 14 | 124 | 1 | / | / | /
O=C(/C=C/Sc1ccc(C(F)(F)F)cn1)c1ccccc1 | 61* | 41* | 15 | 95 | 22 | 51* | / | 47*
Cc1ccccc1N=Cc1c(O)n(-c2nccs2)c(=O)c2ccccc12 | 59* | 48* | 13 | 94 | 47* | 47* | 46* | 56*
c1ccc2c(c1)OCCc1c-2[nH]c2ccccc12 | 61* | 46* | 15 | 101 | 20 | 42* | / | 58*
CCOc1cc(/C=C2\C(=O)N(c3cccc(C(F)(F)F)c3)C(=O)c3ccccc32)ccc1O | 65* | 42* | 3 | 90 | 30 | 34* | / | 47*
COC(C/C=C\C(=O)[C@@H](C)OCc1ccccc1)OC | 52* | 41* | 17 | 97 | 30 | 29 | / | 45*
CCCCCCCCC/C(=N\O)c1ccccn1 | 65* | 48* | 46 | 112 | 72* | 17 | -3 | 70*
N/C(=N\OC(=O)c1cccs1)c1cccc(Br)c1 | 80* | 57* | 5 | 108 | 90* | 59* | 86* | 51*
Cc1ccc(OC(F)F)c(NC(=O)Nc2cccc(C(F)(F)F)c2)c1 | 38 | 47* | -2 | 117 | 51* | 45* | 58* | /
O=C(N[C@@H]1c2ccccc2CC[C@@H]1OCc1ccccc1)c1ccc(-c2ccccc2)cc1 | 19 | 3 | / | 93 | -28 | / | / | /
N/C(=N\OC(=O)C1CCCCC1)c1ccc(Cl)cc1 | 53* | 63* | -4 | 113 | 48* | 53* | 43* | 38*
COc1ccc(/C=N/Nc2nc(Nc3ccccc3)nc(N3CCCC3)n2)cc1 | 24 | 10 | 12 | 89 | -2 | / | / | /
CCOC(=O)c1c(C=O)c(C)n(Cc2ccccc2)c1C | 23 | 28 | 8 | 88 | 26 | / | / | /
